{"source": "PubChem BioAssay AID588726", "about": "(The Scripps Research Institute Molecular Screening Center, 2011)", "note": "The campaign covered roughly 360,000 compounds. About 8,200 (2.3%) were called active. The sample as a whole holds a higher share of actives than the screen did. A number with no mark means an inactive call. Cut-off read from the data, not from the text of the source: active = inhibition above about 27%; inactive = the rest.", "data": [{"target": "Fructose-bisphosphate aldolase (Mycobacterium tuberculosis (strain ATCC 25618 / H37Rv)) (UniProt P9WQA3)", "sequence (P9WQA3 whole entry, looked up)": "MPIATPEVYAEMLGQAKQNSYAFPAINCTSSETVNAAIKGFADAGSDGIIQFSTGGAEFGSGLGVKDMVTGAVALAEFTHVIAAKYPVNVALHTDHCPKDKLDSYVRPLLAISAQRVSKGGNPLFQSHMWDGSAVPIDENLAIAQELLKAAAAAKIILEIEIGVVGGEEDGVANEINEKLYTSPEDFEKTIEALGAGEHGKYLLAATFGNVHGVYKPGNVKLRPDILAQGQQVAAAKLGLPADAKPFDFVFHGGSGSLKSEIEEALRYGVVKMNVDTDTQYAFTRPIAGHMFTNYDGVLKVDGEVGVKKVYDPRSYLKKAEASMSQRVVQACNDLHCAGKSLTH", "experiment": "Mtb FBA enzyme inhibitors, primary screen, biochemical, fluorescence, strain H37Rv (AID 588726);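 note: 0% = vehicle and 100% = reference inhibitor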", "settings": "purified M. tuberculosis FBA, fluorescence read-out, at 1 µM, hits give high values", "values": [{"compound": "Cc1cc(=O)oc2c(C)c(OC(C)C(=O)NC3CCN(Cc4ccccc4)CC3)ccc12", "note": "(stereo unspecified)", "inhibition": "14.6%"}, {"compound": "COCCCNS(=O)(=O)c1cccc(S(=O)(=O)c2cccc(S(=O)(=O)NCCCOC)c2)c1", "inhibition": "0.27%"}, {"compound": "COc1ccc2c(c1)CCc1cn3ncc(C#N)c3nc1-2", "inhibition": "522% [above what the read-out allows, likely interference] (active)"}, {"compound": "CCc1cc(=O)oc2c(C)c(OCC(=O)NCCN3CCOCC3)ccc12", "inhibition": "18%"}, {"compound": "CCOC(=O)c1oc2c(CN3CCN(C)CC3)c(O)ccc2c(=O)c1-c1ccc(Br)cc1", "inhibition": "-0.95%"}, {"compound": "CC(C)(C)C(=O)CN1C2=NCCN2c2ccccc21", "inhibition": "-3.57%"}, {"compound": "O=C(COC(=O)c1ccc(Cl)nc1)NCc1ccc2c(c1)OCO2", "inhibition": "-2.36%"}, {"compound": "Cc1cc(C(=O)OCC(=O)NCc2ccco2)c(C)n1-c1ccccc1", "inhibition": "-0.83%"}, {"compound": "O=C(O)c1[nH]c2ccccc2c1C(c1cccc(O)c1)c1c(C(=O)O)[nH]c2ccccc12", "inhibition": "0.61%"}, {"compound": "COc1ccc(NC(=O)c2sccc2SCC#N)cc1", "inhibition": "0.88%"}, {"compound": "O=C1C2C3C=CC(C3)C2C(=O)N1c1ncc([N+](=O)[O-])s1", "note": "(stereo unspecified)", "inhibition": "0.42%"}, {"compound": "CCc1nc2c(OCCOc3ccccc3)cccn2c1N(C)C(=O)c1ccc(OC)cc1", "inhibition": "1.06%"}, {"compound": "COc1ccc2c(c1)NP(=S)(c1ccccc1)N2", "note": "(stereo unspecified)", "inhibition": "18.1%"}, {"compound": "CCC(C)(C)NC(=O)C(c1ccccn1)N(C(=O)c1csnn1)c1ccccc1", "note": "(stereo unspecified)", "inhibition": "-0.46%"}, {"compound": "COc1ccc2c(c1)OC(O)(C(F)(F)C(F)F)CC2=O", "note": "(stereo unspecified)", "inhibition": "-0.78%"}, {"compound": "CCN(CCn1cccn1)Cc1nc(-c2ccc(C(=O)OC)cc2)no1", "inhibition": "0.65%"}, {"compound": "CCN(CC)S(=O)(=O)c1ccc(-c2cn3ccc(C)cc3n2)cc1", "inhibition": "140% (active)"}, {"compound": "COc1cc(C(=O)NC2CCN(C)CC2)ccc1Nc1ncc2c(n1)N(C1CCC(O)CC1)CCC(=O)N2C", "note": "(stereo unspecified)", "inhibition": "1.68%"}, {"compound": "CCc1ccc(-c2cc(C(=O)NN3CCN(C)CC3)c3ccccc3n2)cc1", "inhibition": "0.75%"}, {"compound": "CC(C)NS(=O)(=O)c1ccc(CCC(=O)N2CCOCC2)cc1", "inhibition": "0.26%"}, {"compound": "COc1cc(OC)cc(C(=O)Nc2ccc(-c3nc4ccccc4o3)c(O)c2)c1", "inhibition": "38% (active)"}, {"compound": "CCOc1cc(-c2noc(CCC(=O)N3CCOCC3)n2)ccc1OC", "inhibition": "1.37%"}, {"compound": "Cc1ccc(Br)c(NS(=O)(=O)c2cccc(C(=O)N3CCNC(=O)C3)c2)c1", "inhibition": "-3.11%"}, {"compound": "Cc1sc2ncnc(SCC(=O)Nc3ccc(CN4CCCC4)cc3)c2c1C", "inhibition": "-0.95%"}, {"compound": "CC(C)CNC(=O)/C=C/C(=O)O", "inhibition": "10.5%"}, {"compound": "CC1=CC=CC2=N/C(=N\\S(=O)(=O)c3ccc(F)cc3F)c3ccccc3CN12", "inhibition": "1.29%"}, {"compound": "CCN(CC)C(=O)Oc1ccc(NC(=O)N2CCOCC2)cc1", "inhibition": "-0.07%"}, {"compound": "CCN(CC)CCCNC(=O)c1cc2c(=O)[nH]c3ccc(C)cc3c2s1", "inhibition": "99.9% (active)"}, {"compound": "COc1ccc(C(=O)NCC2CCCN2S(=O)(=O)c2cccs2)cc1OC", "note": "(stereo unspecified)", "inhibition": "2.94%"}, {"compound": "O=C(Nn1c(-c2ccc(Cl)cc2)nc2ccccc2c1=O)c1cccnc1Cl", "inhibition": "15%"}, {"compound": "COc1ccc2[nH]c3c(c2c1)CCN[C@H]3C", "inhibition": "0.12%"}, {"compound": "CCOc1ccc(C(=O)Nc2c3c(nn2-c2ccccc2)CS(=O)(=O)C3)cc1", "inhibition": "0.76%"}, {"compound": "Cc1ccc(C(=O)NNC(=O)CSc2nnc3ccccn23)cc1", "inhibition": "0.48%"}, {"compound": "Cc1nc2cccnc2nc1C", "inhibition": "-0.64%"}, {"compound": "CCOC(=O)N1CCN(C(=O)c2ccc3c(c2)N(Cc2ccc(C)cc2)CCS3)CC1", "inhibition": "7.61%"}, {"compound": "C=CCSc1nnc2c(n1)-c1cccc3cccc-2c13", "inhibition": "-1.23%"}, {"compound": "Cn1cccc1C(C#N)c1ccccc1C#N", "note": "(stereo unspecified)", "inhibition": "-1.4%"}, {"compound": "CC(=O)N1CCN(C(=O)c2cc(-c3ccc(Cl)s3)nc3ccccc23)CC1", "inhibition": "83.4% (active)"}, {"compound": "CCOC(=O)CNC(=O)CSc1ncccc1-c1nc2ccccc2[nH]1", "inhibition": "8.03%"}, {"compound": "COCCCNC(=S)N(CCN(C)C)Cc1cc2cc3c(cc2[nH]c1=O)OCCO3", "inhibition": "28.8% (active)"}, {"compound": "COc1ccc(CCNC(=O)C(=O)NCC2OCCN2S(=O)(=O)c2ccc(OC)c(C)c2)cc1", "note": "(stereo unspecified)", "inhibition": "-0.91%"}, {"compound": "C[C@H]1CN([C@@H](C)CO)C(=O)CCCn2cc(nn2)CO[C@@H]1CN(C)C(=O)Nc1ccccc1", "inhibition": "0.08%"}, {"compound": "O=C(COC(=O)CC1CC2CCC1C2)NC(=O)NC1CCCC1", "note": "(stereo unspecified)", "inhibition": "-0.01%"}, {"compound": "O=C1[C@@H](c2ccccc2)[C@@H](c2ccccc2)N1c1cccnc1", "inhibition": "4.74%"}, {"compound": "COC(=O)c1cc(N2CCNCC2)nc2ccccc12", "inhibition": "12.9%"}, {"compound": "CCCn1c(=O)c(-c2ccccc2)c(O)c2ccccc21", "inhibition": "35.6% (active)"}, {"compound": "CCOc1ccc(CCNC(=O)COC(=O)C2CCN(c3ccc(C(F)(F)F)cn3)CC2)cc1OCC", "inhibition": "2.79%"}, {"compound": "CC(C)NC(=O)Nc1cccc2c1O[C@H](CN(C)S(=O)(=O)c1cccs1)[C@@H](C)CN([C@H](C)CO)C2=O", "inhibition": "4.46%"}, {"compound": "CCOCCCNC(=O)c1cn(CC(C)C)c(=O)c2c1c1ccccc1n2C", "inhibition": "25.3%"}, {"compound": "CC(=O)Nc1ccc(-c2cn3cccnc3n2)cc1", "inhibition": "566% [above what the read-out allows, likely interference] (active)"}, {"compound": "CN(C)CCNC(=O)c1ccc(Cl)c2cc3ccccc3nc12", "inhibition": "9.35%"}, {"compound": "C=CCSc1nc(N)cc(=O)[nH]1", "inhibition": "3.86%"}, {"compound": "Cn1cncc1COC(=O)c1ccc(Cl)cc1", "inhibition": "3.05%"}, {"compound": "CCOC(=O)c1[nH]c2ccc(C)cc2c1N=C(C)N(C)C", "inhibition": "1.43%"}, {"compound": "Cc1cc(=O)oc2cc(OCC3CC(c4ccccc4Cl)=NO3)ccc12", "note": "(stereo unspecified)", "inhibition": "9.86%"}, {"compound": "CN1C(=O)C2(OCCCO2)c2cc(Cl)ccc21", "inhibition": "1.91%"}, {"compound": "c1ccc2c(-c3nn4nnnc4c4ccccc34)cccc2c1", "inhibition": "1.01%"}, {"compound": "Cc1nnc(SCC(=O)Nc2ccc(S(=O)(=O)Nc3ccc(Cl)nn3)cc2)s1", "inhibition": "-1.39%"}, {"compound": "Cc1ccccc1N1CCN(CCCN2C(=O)C3CCCCN3C2=O)CC1", "note": "(stereo unspecified)", "inhibition": "0.31%"}, {"compound": "Cc1ccc2c(CN3CCN(S(=O)(=O)c4ccccc4C(F)(F)F)CC3)cc(=O)oc2c1", "inhibition": "2.71%"}, {"compound": "COc1ccc(OCCNC(=O)c2cc(C3CC3)nc3c2cnn3C(C)C)cc1", "inhibition": "7.43%"}, {"compound": "O=C1OCCN1C(=O)[C@H]1[C@H](c2ccc(F)cc2)C(c2ccccc2)=NN1c1ccc(Br)cc1", "inhibition": "42.2% (active)"}, {"compound": "C=CCOc1cccc(CNCc2cccnc2)c1", "inhibition": "-1.51%"}, {"compound": "COc1ccc(C2C3=C(CCCC3=O)N(CC(=O)O)C3=C2C(=O)CCC3)cc1", "inhibition": "47.7% (active)"}, {"compound": "Cc1nc(SC(C)C)[nH]c(=O)c1Cc1ccccc1", "inhibition": "0.91%"}, {"compound": "CCN(C(=O)Cc1c(C(=O)O)n(CC)c2ccccc12)c1ccccc1C", "inhibition": "0.97%"}, {"compound": "CC(=O)N1CCC(C(=O)Nc2nc(-c3ccccc3)ns2)CC1", "inhibition": "-0.01%"}, {"compound": "Cc1ccc(C)c(NS(=O)(=O)c2cc(Br)cnc2N)c1", "inhibition": "3.42%"}, {"compound": "Cc1nc2ccccn2c(=O)c1NC(=O)c1cccs1", "inhibition": "3.76%"}, {"compound": "O=c1oc2c(CN3CCCCC3)c(O)ccc2c2c1CCCCC2", "inhibition": "502% [above what the read-out allows, likely interference] (active)"}, {"compound": "COCCCn1c(SCC(=O)NC2CCCC2)nnc1-c1ccccc1", "inhibition": "-5.58%"}, {"compound": "O=C(NCCCN1CCOCC1)c1ccccc1NS(=O)(=O)c1ccc(F)cc1", "inhibition": "2.85%"}, {"compound": "Cc1cc(NC(=O)C(C)SCC(=O)Nc2cccc(S(=O)(=O)N3CCCCCC3)c2)no1", "note": "(stereo unspecified)", "inhibition": "2.17%"}, {"compound": "CC[C@]12c3[nH]c4cc(CCC(=O)N(C)C)ccc4c3CCN1C(=O)[C@@H](CC(=O)NCC13CC4CC(CC(C4)C1)C3)C[C@@H]2C(=O)N1CCN(C(=O)C2CC2)CC1", "inhibition": "0.95%"}, {"compound": "COc1cc2c(cc1OC)C1C(=O)c3cc(OS(C)(=O)=O)c(OC)cc3C1N(C)C2=O", "note": "(stereo unspecified)", "inhibition": "3.73%"}, {"compound": "CC(C)N(C(=O)Cn1cc(S(=O)(=O)CC(=O)N2CCOCC2)c2ccccc21)C(C)C", "inhibition": "-1.92%"}, {"compound": "COC(=O)c1cc(-c2cccs2)nc2ccccc12", "inhibition": "31.1% (active)"}, {"compound": "CC(=O)c1cccc(NC(=O)C2CCCN(S(=O)(=O)c3cccc4nonc34)C2)c1", "note": "(stereo unspecified)", "inhibition": "5.88%"}, {"compound": "COc1ccc(NC(=O)C2C3C=CC(C3)C2C(=O)NCc2ccccn2)c(OC)c1", "note": "(stereo unspecified)", "inhibition": "3.99%"}, {"compound": "CN(CCc1ccccn1)C1CCCN(S(=O)(=O)c2ccccc2Cl)C1", "note": "(stereo unspecified)", "inhibition": "-1.97%"}, {"compound": "CCOc1ccc(-c2nnc(-c3ccco3)o2)cc1", "inhibition": "54% (active)"}, {"compound": "COc1ccc(-c2nn(-c3ccccc3)cc2CN2CCCO2)c(F)c1", "inhibition": "-2.2%"}, {"compound": "CC1(C)Cc2cccc(OCC(=O)N3CCN(c4ccc([N+](=O)[O-])cc4)CC3)c2O1", "inhibition": "-5.39%"}, {"compound": "CCNC(=S)N(CCN(CC)CC)Cc1cc2cc3c(cc2[nH]c1=O)OCO3", "inhibition": "32.3% (active)"}, {"compound": "COc1cc(N2C(=O)CC3(CCCC3)CC2=O)cc(OC)c1OC", "inhibition": "0.26%"}, {"compound": "CCOC(=O)c1c(S(=O)(=O)Nc2ccc(CN3CCC(C)CC3)cc2)c(C)n(C)c1C", "inhibition": "1.42%"}, {"compound": "CCNC(=O)c1cccc(NC(=O)C2CC(=O)N(CCc3ccccc3)C2)c1", "note": "(stereo unspecified)", "inhibition": "3.18%"}, {"compound": "COc1cc(OC)c(S(=O)(=O)Nc2ccccc2C(=O)O)cc1S(=O)(=O)Nc1ccccc1C(=O)O", "inhibition": "30.9% (active)"}, {"compound": "CC(OC(=O)c1ccccc1NCCO)C(=O)Nc1ccnn1C(C)C", "note": "(stereo unspecified)", "inhibition": "92% (active)"}, {"compound": "Cc1c(OC(C)C(=O)NCC2CCC(C(=O)O)CC2)ccc2c1oc(=O)c1ccccc12", "note": "(stereo unspecified)", "inhibition": "11.2%"}, {"compound": "C[C@@H]1CN([C@@H](C)CO)C(=O)CCCn2cc(nn2)CO[C@H]1CN(C)S(=O)(=O)c1ccc(-n2cccn2)cc1", "inhibition": "-4.05%"}]}]}
